# Test results from PubChem BioAssay (EPA / NIEHS).
# Active and inactive are the calls of the source. The calls were made as follows: active = hit-call score of the fitted dose curve at least 0.9, where 1 is the maximum; inactive = score below 0.9.
# Experiments:
# [1] = read-out: Urokinase-type plasminogen activator receptor (uPAR), PLAUR (gene 5329); test: BSK_4H_uPAR: BioMAP Diversity Plus: 4H Assay for Urokinase-type plasminogen activator receptor (uPAR) Biomarker Activity (AID 2283030); conditions: primary human endothelial cells (HUVEC); actives raise or lower the signal
# In short: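 Chemicals are dosed onto human vascular endothelial primary cells (umbilical vein). After 24 h, uPAR is read by ELISA. Gain or loss of signal is fitted relative to DMSO.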
# [2] = read-out: Human Leukocyte Antigen - DR isotype (HLADR), HLA-DRA (gene 3122); test: BSK_BE3C_HLADR: BioMAP Diversity Plus: BE3C Assay for Human Leukocyte Antigen - DR isotype (HLADR) Biomarker Activity (AID 2283032); conditions: primary human bronchial epithelial cells; actives raise or lower the signal
# In short: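 Human primary bronchial epithelial cells (BE3C system) exposed to compound for 24 hours; cell-surface HLA-DR measured by ELISA, fitted bidirectionally relative to DMSO. Total protein by SRB in parallel cultures tracked cytotoxicity.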
# [3] = read-out: Monokine induced gamma interferon (MIG), CXCL9 (gene 4283); test: BSK_BE3C_MIG: BioMAP Diversity Plus: BE3C Assay for Monokine induced gamma interferon (MIG) Biomarker Activity (AID 2283035); conditions: primary human bronchial epithelial cells; actives raise or lower the signal;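 as to outcome: MIG protein measured by ELISA in BE3C cultures after 24 h of dosing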
# In short: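 Primary human bronchial epithelial cells treated for 24 h; MIG levels measured by ELISA, fitted bidirectionally versus DMSO. Parallel SRB total-protein staining assessed cytotoxicity.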
# [4] = read-out: Transforming growth factor beta 1 (TGFb1), TGFB1 (gene 7040); test: BSK_BE3C_TGFb1: BioMAP Diversity Plus: BE3C Assay for Transforming growth factor beta 1 (TGFb1) Biomarker Activity (AID 2283036); conditions: primary human bronchial epithelial cells; actives raise or lower the signal
# In short: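 Primary human bronchial epithelial cells dosed with chemical; TGF-b1 measured by ELISA 24 h after dosing. Bidirectional curve fitting against DMSO negative control; SRB total-protein staining in parallel cultures gauged cytotoxicity.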
# [5] = read-out: urokinase plasminogen activator (uPA), PLAU (gene 5328); test: BSK_BE3C_uPA: BioMAP Diversity Plus: BE3C Assay for urokinase plasminogen activator (uPA) Biomarker Activity (AID 2283038); conditions: primary human bronchial epithelial cells; actives raise or lower the signal;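 also: uPA protein level quantified by ELISA in cell cultures; uPA read one day after compound addition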
# In short: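 Measured by ELISA: uPA from human primary bronchial epithelial cells 24 h after chemical treatment. Values derive from bidirectional curve fitting with DMSO serving as negative control. Total protein by SRB staining in parallel wells flagged overt cytotoxicity.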
# [6] = read-out: Urokinase-type plasminogen activator receptor (uPAR), PLAUR (gene 5329); test: BSK_BE3C_uPAR: BioMAP Diversity Plus: BE3C Assay for Urokinase-type plasminogen activator receptor (uPAR) Biomarker Activity (AID 2283039); conditions: primary human bronchial epithelial cells; actives raise or lower the signal;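 also: cells exposed to compound for one day before measurement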
# In short: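 Primary human bronchial epithelial cells dosed for 24 h; uPAR quantified by ELISA with bidirectional fitting against DMSO. Overt cytotoxicity assessed in parallel cultures by SRB total-protein staining (0.1% SRB, 560 nm).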
# [7] = read-out: Interleukin-6 (IL6), IL6 (gene 3569); test: BSK_CASM3C_IL6: BioMAP Diversity Plus: CASM3C Assay for Interleukin-6 (IL6) Biomarker Activity for (AID 2283040); conditions: primary human coronary artery smooth muscle cells; actives raise or lower the signal
# [8] = read-out: Tissue plasminogen activator (tPA), PLAT (gene 5327); test: BSK_BE3C_tPA: BioMAP Diversity Plus: BE3C Assay for Tissue plasminogen activator (tPA) Biomarker Activity (AID 2283041); conditions: primary human bronchial epithelial cells; actives raise or lower the signal;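 also: tPA level quantified by ELISA one day after compound addition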
# In short: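 Primary human bronchial epithelial cells in the BE3C system, exposed to compound for 24 h. tPA was quantified by ELISA; DMSO served as baseline, with gain or loss of signal fitted. Cytotoxicity checked in parallel cultures by SRB total-protein staining.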
# [9] = read-out: Interleukin-8 (IL8), CXCL8 (gene 3576); test: BSK_CASM3C_IL8: BioMAP Diversity Plus: CASM3C Assay for Interleukin-8 (IL8) Biomarker Activity (AID 2283042); conditions: primary human coronary artery smooth muscle cells; actives raise or lower the signal;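 also: IL-8 protein level quantified by ELISA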
# [10] = read-out: Human Leukocyte Antigen - DR isotype (HLADR), HLA-DRA (gene 3122); test: BSK_CASM3C_HLADR: BioMAP Diversity Plus: CASM3C Assay for Human Leukocyte Antigen - DR isotype (HLADR) Biomarker Activity (AID 2283043); conditions: primary human coronary artery smooth muscle cells; actives raise or lower the signal;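 also: cell-surface HLA-DR protein level quantified by ELISA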
# [11] = read-out: Macrophage colony-stimulating factor (MCSF), CSF1 (gene 1435); test: BSK_CASM3C_MCSF: BioMAP Diversity Plus: CASM3C Assay for Macrophage colony-stimulating factor (MCSF) Biomarker Activity (AID 2283044); conditions: primary human coronary artery smooth muscle cells; actives raise or lower the signal;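 also: M-CSF protein amount quantified by ELISA after 24 h exposure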
# [12] = read-out: Low-density lipoprotein receptor (LDLR), LDLR (gene 3949); test: BSK_CASM3C_LDLR: BioMAP Diversity Plus: CASM3C Assay for Low-density lipoprotein receptor (LDLR) Biomarker Activity (AID 2283045); conditions: primary human coronary artery smooth muscle cells; actives raise or lower the signal;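 also: LDLR protein level on the cell surface quantified by ELISA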
# [13] = read-out: Monocyte Chemoattractant Protein-1 (MCP1), CCL2 (gene 6347); test: BSK_CASM3C_MCP1: BioMAP Diversity Plus: CASM3C Assay for Monocyte Chemoattractant Protein-1 (MCP1) Biomarker Activity (AID 2283046); conditions: primary human coronary artery smooth muscle cells; actives raise or lower the signal;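 also: MCP-1 level quantified by ELISA 24 h after dosing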
# [14] = BSK_CASM3C_Proliferation: Cell Proliferation Assessment in the BioMAP Diversity Plus: CASM3C Assay (AID 2283047); conditions: primary human coronary artery smooth muscle cells;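 also: sulforhodamine B total protein stain as relative cell number at 560 nm; sub-confluent cells exposed 48 h before staining; fitted both ways against DMSO so gain or loss of cell number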
# [15] = read-out: Monokine induced gamma interferon (MIG), CXCL9 (gene 4283); test: BSK_CASM3C_MIG: BioMAP Diversity Plus: CASM3C Assay for Monokine induced gamma interferon (MIG) Biomarker Activity (AID 2283048); conditions: primary human coronary artery smooth muscle cells; actives raise or lower the signal
# [16] = read-out: serum amyloid A (SAA), SAA1 (gene 6288); test: BSK_CASM3C_SAA: BioMAP Diversity Plus: CASM3C Assay for serum amyloid A (SAA) Biomarker Activity (AID 2283049); conditions: primary human coronary artery smooth muscle cells; actives raise or lower the signal;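 also: SAA protein level quantified by ELISA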
# [17] = read-out: Vascular endothelial growth factor receptor 2 (Homo sapiens) (UniProt P35968); test: BSK_4H_VEGFRII: BioMAP Diversity Plus: 4H Assay for Vascular endothelial growth factor receptor 2 (VEGFR2) Biomarker Activity (AID 2283031); conditions: primary human endothelial cells (HUVEC); actives raise or lower the signal;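 as to AC50: cell-surface VEGFR2 protein level quantified by ELISA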
# In short: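 VEGFRII levels on human vascular endothelial primary cells were determined by ELISA at 24 hours post-dosing, with gain- or loss-of-signal fitted against DMSO controls.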
# [18] = read-out: Vascular cell adhesion molecule 1 (VCAM1), VCAM1 (gene 7412); test: BSK_4H_VCAM1: BioMAP Diversity Plus: 4H Assay for Vascular cell adhesion molecule 1 (VCAM1) Biomarker Activity (AID 2283033); conditions: primary human endothelial cells (HUVEC); actives raise or lower the signal
# In short: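 Primary human umbilical vein endothelial cells, 4H stimulation system, treated for 24 h; cell-surface VCAM-1 quantified by ELISA. Bidirectional fitting against DMSO; cytotoxicity tracked by SRB total-protein staining in parallel cultures.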
# [19] = read-out: Plasminogen activator inhibitor-1 (PAI1), SERPINE1 (gene 5054); test: BSK_BE3C_PAI1: BioMAP Diversity Plus: BE3C Assay for Plasminogen activator inhibitor-1 (PAI1) Biomarker Activity (AID 2283037); conditions: primary human bronchial epithelial cells; actives raise or lower the signal
# In short: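 Primary human bronchial epithelial cells (BE3C system) exposed 24 h; PAI-1 quantified by ELISA. Parallel sulforhodamine B staining of total protein flags cytotoxicity. Bidirectional fit versus DMSO.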
# [20] = read-out: Interferon-gamma inducible Protein 10 (IP10), CXCL10 (gene 3627); test: BSK_BE3C_IP10: BioMAP Diversity Plus: BE3C Assay for Interferon-gamma inducible Protein 10 (IP10) Biomarker Activity (AID 2283034); conditions: primary human bronchial epithelial cells; actives raise or lower the signal
# In short: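 Primary human bronchial epithelial cells, with IP-10 measured by ELISA 24 hours after chemical dosing. Bidirectional fit against DMSO; cytotoxicity checked by SRB total protein staining in parallel cultures.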
smiles,measurement,setting,value
CC(=O)[C@H]1CC[C@H]2[C@@H]3CCC4=CC(=O)CC[C@]4(C)[C@H]3CC[C@]12C,AC50,[1],10 µM (active)
same,outcome,[2],inactive
same,outcome,[3],inactive
same,outcome,[4],inactive
same,outcome,[5],inactive
same,outcome,[6],inactive
same,outcome,[7],inactive
same,outcome,[8],inactive
same,outcome,[9],inactive
same,AC50,[10],8.61 µM (active)
same,outcome,[11],inactive
same,outcome,[12],inactive
same,AC50,[13],3.95 µM (active)
same,AC50,[14],12.7 µM (active)
same,outcome,[15],inactive
same,outcome,[16],inactive
OB(O)O,outcome,[1],inactive
same,outcome,[17],inactive
same,outcome,[2],inactive
same,outcome,[18],inactive
same,outcome,[3],inactive
same,outcome,[4],inactive
same,outcome,[5],inactive
same,outcome,[6],inactive
same,outcome,[7],inactive
same,outcome,[8],inactive
same,outcome,[9],inactive
same,outcome,[10],inactive
same,outcome,[11],inactive
same,outcome,[12],inactive
same,outcome,[13],inactive
same,outcome,[14],inactive
same,outcome,[15],inactive
same,outcome,[16],inactive
C=CCOC(Cn1ccnc1)c1ccc(Cl)cc1Cl (stereo unspecified),outcome,[17],inactive
same,outcome,[2],inactive
same,outcome,[18],inactive
same,outcome,[3],inactive
same,outcome,[4],inactive
same,outcome,[19],inactive
same,outcome,[5],inactive
same,outcome,[6],inactive
same,outcome,[7],inactive
same,outcome,[8],inactive
same,outcome,[9],inactive
same,outcome,[10],inactive
same,outcome,[11],inactive
same,outcome,[12],inactive
same,outcome,[13],inactive
same,outcome,[14],inactive
same,outcome,[15],inactive
same,outcome,[16],inactive
CCCN(CCC)c1c([N+](=O)[O-])cc(C(F)(F)F)c(N)c1[N+](=O)[O-],AC50,[1],33.1 µM (active)
same,AC50,[17],32.3 µM (active)
same,AC50,[2],11.6 µM (active)
same,AC50,[18],20 µM (active)
same,AC50,[3],22.9 µM (active)
same,outcome,[4],inactive
same,outcome,[5],inactive
same,outcome,[7],inactive
same,outcome,[8],inactive
same,outcome,[9],inactive
same,outcome,[10],inactive
same,outcome,[11],inactive
same,outcome,[12],inactive
same,outcome,[13],inactive
same,AC50,[14],28.1 µM (active)
same,outcome,[15],inactive
same,outcome,[16],inactive
COCCO,outcome,[1],inactive
same,outcome,[2],inactive
same,outcome,[18],inactive
same,outcome,[20],inactive
same,outcome,[3],inactive
same,outcome,[4],inactive
same,outcome,[19],inactive
same,outcome,[5],inactive
same,outcome,[6],inactive
same,outcome,[7],inactive
same,outcome,[8],inactive
same,outcome,[9],inactive
same,outcome,[10],inactive
same,outcome,[11],inactive
same,outcome,[12],inactive
same,outcome,[13],inactive
same,outcome,[14],inactive
same,outcome,[15],inactive
same,outcome,[16],inactive
CCCCOC(=O)[C@@H](C)Oc1ccc(Oc2ccc(C(F)(F)F)cn2)cc1,outcome,[1],inactive
same,outcome,[17],inactive
same,outcome,[2],inactive
same,outcome,[18],inactive
same,outcome,[3],inactive
same,outcome,[4],inactive
same,outcome,[19],inactive
same,outcome,[5],inactive
same,outcome,[6],inactive
same,outcome,[7],inactive
same,outcome,[8],inactive
same,outcome,[9],inactive
same,outcome,[10],inactive
same,outcome,[11],inactive
same,outcome,[12],inactive
same,outcome,[13],inactive
same,outcome,[14],inactive
same,outcome,[15],inactive
same,outcome,[16],inactive
CCN(CC)C(=O)c1cccc(C)c1,outcome,[1],inactive
same,outcome,[17],inactive
same,outcome,[2],inactive
same,outcome,[18],inactive
same,outcome,[3],inactive
same,outcome,[4],inactive
same,outcome,[5],inactive
same,outcome,[6],inactive
same,outcome,[7],inactive
same,outcome,[8],inactive
same,outcome,[9],inactive
same,outcome,[10],inactive
same,outcome,[11],inactive
same,outcome,[12],inactive
same,outcome,[13],inactive
same,outcome,[14],inactive
same,outcome,[15],inactive
same,outcome,[16],inactive
CCCCCOC(=O)COc1cc(N2C(=O)C3=C(CCCC3)C2=O)c(F)cc1Cl,outcome,[1],inactive
same,outcome,[17],inactive
same,outcome,[2],inactive
same,outcome,[18],inactive
same,outcome,[3],inactive
same,outcome,[4],inactive
same,outcome,[5],inactive
same,outcome,[6],inactive
same,outcome,[7],inactive
same,outcome,[8],inactive
same,outcome,[9],inactive
same,outcome,[10],inactive
same,AC50,[11],14.4 µM (active)
same,outcome,[12],inactive
same,outcome,[13],inactive
same,AC50,[14],12.6 µM (active)
same,AC50,[15],25.5 µM (active)
same,outcome,[16],inactive
CC(C)(C)[C@@H](O)[C@@H](Cc1ccc(Cl)cc1)n1cncn1,outcome,[1],inactive
same,outcome,[17],inactive
same,outcome,[2],inactive
same,outcome,[18],inactive
same,outcome,[3],inactive
same,outcome,[4],inactive
same,outcome,[5],inactive
same,outcome,[6],inactive
same,outcome,[7],inactive
same,outcome,[8],inactive
same,outcome,[9],inactive
same,outcome,[10],inactive
same,outcome,[11],inactive
same,outcome,[12],inactive
same,outcome,[13],inactive
same,outcome,[14],inactive
same,outcome,[15],inactive
same,outcome,[16],inactive
